Data on 18 compounds can be found in PubChem BioAssay.

Assay [1] in a line: antimalarial activity against Dd2 strain (AID 2302;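 active = growth inhibition above 50% at the single 2 µM test dose, taken to imply half-maximal potency below 2 µM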;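 note: 0% = DMSO untreated growth and 100% = chloroquine plus artemisinin killed control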). The settings on record: P. falciparum Dd2 in RBCs, LDH growth readout, 72 h; at 2 µM; stronger effect = higher value.
Assay [2] is described as follows: human hepatoma cell viability loss – ATP luminescence, cytotoxicity control for P. falciparum antimalarial project, primary screen (AID 2303;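 active = inhibition above 50%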;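 note: 0% = DMSO wells and 100% = digitonin-killed cells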). The following applies: HepG2 viability, 24-48 h, at 10 µM, stronger effect = higher value.
Assay [3] concerns the target L-lactate dehydrogenase (Plasmodium falciparum (isolate CDC / Honduras)) (UniProt Q27743). Kind of assay: PfLDH activity inhibition – cell lysate, 3D7 strain, counter-screen for P. falciparum growth inhibition project (AID 2304).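 Note: 0% = vehicle and 100% = reference inhibitor.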 The settings on record: P. falciparum 3D7 crude extract, LDH APAD/NBT absorbance; at 2 µM; stronger effect = higher value. A general note: A counterscreen serves to expose hits that act by an unwanted route or on another target.

Assay [4] can be described thus: inhibition of 3D7 malaria parasite growth – strain 3D7 (AID 2306).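 Note: 0% = DMSO wells and 100% = chloroquine plus artemisinin control wells.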 The following applies: P. falciparum 3D7 erythrocytic growth, LDH absorbance, 72 h; at 2 µM; stronger effect = higher value.
The target in assay [5] is Calcium-dependent protein kinase 1 (Plasmodium falciparum (isolate 3D7)) (UniProt P62344). The assay can be described thus: PfCDPK1 kinase inhibitors, biochemical, TCAMS library (AID 1159585; cut-off not given, nearly all actives have IC50 up to about 0.98 µM;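 note: inhibitors leave more ATP so luminescence rises with inhibition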). The following applies: recombinant PfCDPK1, Kinase-Glo ATP depletion luminescence. In general terms: Kinase-Glo reads ATP consumption through a luciferase reaction.
The target in assay [6] is Plasmodium falciparum protein kinase 6 (PK6, PF3D7_1337100) (UniProt Q8IDW1). Kind of assay: PfPK6 kinase inhibitors, biochemical, TCAMS library (AID 1159586). The following applies: recombinant PfPK6, Kinase-Glo ATP depletion luminescence.
Assay [7] deals with Protein kinase 7 (PK7), Plasmodium falciparum 3D7 (PF3D7_0213400) (UniProt Q7YTF7). Kind of assay: inhibition of Plasmodium PK7 catalytic activity – biochemical, TCAMS antimalarial set, Kinase-Glo luminescence (AID 1159587). The following applies: recombinant PfPK7, Kinase-Glo ATP depletion luminescence.
Assay [8] has as its target Calcium-dependent protein kinase 4 (Plasmodium falciparum (isolate 3D7)) (UniProt Q8IBS5). The assay can be described thus: PfCDPK4 kinase inhibitors, biochemical, TCAMS library (AID 1159588; cut-off not given, nearly all actives have IC50 up to about 0.91 µM). The settings on record: recombinant PfCDPK4, Kinase-Glo ATP depletion luminescence.

Unmarked numbers belong to inactive results. For part of these data: Potency and affinity values are given separately. Calls of active or inactive are those of the source. Unless noted, the rule behind the calls is not given here.

Plasmodium falciparum protein kinase 6 (PK6, PF3D7_1337100), sequence (Q8IDW1 1-305): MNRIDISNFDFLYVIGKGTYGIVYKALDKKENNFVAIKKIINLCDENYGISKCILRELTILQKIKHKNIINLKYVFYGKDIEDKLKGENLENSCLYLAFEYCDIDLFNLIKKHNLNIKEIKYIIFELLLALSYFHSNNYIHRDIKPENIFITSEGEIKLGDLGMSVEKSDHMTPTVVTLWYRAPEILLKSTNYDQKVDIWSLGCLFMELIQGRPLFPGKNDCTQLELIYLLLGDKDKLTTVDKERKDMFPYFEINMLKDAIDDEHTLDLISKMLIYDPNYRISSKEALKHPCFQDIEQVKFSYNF
Protein kinase 7 (PK7), Plasmodium falciparum 3D7 (PF3D7_0213400), sequence (Q7YTF7 1-343): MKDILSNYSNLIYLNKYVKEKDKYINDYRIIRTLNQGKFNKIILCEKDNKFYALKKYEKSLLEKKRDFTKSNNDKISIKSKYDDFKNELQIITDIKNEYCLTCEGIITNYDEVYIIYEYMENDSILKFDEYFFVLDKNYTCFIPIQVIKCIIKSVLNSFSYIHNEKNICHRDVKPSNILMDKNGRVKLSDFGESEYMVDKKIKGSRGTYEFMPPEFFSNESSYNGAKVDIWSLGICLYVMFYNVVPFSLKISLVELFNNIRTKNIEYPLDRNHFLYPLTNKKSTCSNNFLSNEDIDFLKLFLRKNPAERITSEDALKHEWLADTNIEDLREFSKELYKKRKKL
Calcium-dependent protein kinase 1 (Plasmodium falciparum (isolate 3D7)), sequence (P62344 whole entry, looked up): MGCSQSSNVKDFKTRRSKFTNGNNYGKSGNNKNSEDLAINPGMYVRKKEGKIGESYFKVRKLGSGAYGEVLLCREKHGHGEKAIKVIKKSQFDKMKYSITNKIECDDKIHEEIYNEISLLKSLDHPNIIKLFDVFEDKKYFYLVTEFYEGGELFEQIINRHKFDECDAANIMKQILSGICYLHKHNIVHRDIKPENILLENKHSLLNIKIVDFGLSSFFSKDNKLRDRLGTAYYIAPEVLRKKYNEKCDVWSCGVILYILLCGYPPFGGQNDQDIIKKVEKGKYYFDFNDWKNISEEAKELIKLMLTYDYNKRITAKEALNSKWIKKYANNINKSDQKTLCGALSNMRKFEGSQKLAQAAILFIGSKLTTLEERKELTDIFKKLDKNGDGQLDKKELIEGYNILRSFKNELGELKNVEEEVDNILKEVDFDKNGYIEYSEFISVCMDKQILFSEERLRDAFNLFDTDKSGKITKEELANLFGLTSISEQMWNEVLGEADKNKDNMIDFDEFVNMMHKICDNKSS
Calcium-dependent protein kinase 4 (Plasmodium falciparum (isolate 3D7)), sequence (Q8IBS5 whole entry, looked up): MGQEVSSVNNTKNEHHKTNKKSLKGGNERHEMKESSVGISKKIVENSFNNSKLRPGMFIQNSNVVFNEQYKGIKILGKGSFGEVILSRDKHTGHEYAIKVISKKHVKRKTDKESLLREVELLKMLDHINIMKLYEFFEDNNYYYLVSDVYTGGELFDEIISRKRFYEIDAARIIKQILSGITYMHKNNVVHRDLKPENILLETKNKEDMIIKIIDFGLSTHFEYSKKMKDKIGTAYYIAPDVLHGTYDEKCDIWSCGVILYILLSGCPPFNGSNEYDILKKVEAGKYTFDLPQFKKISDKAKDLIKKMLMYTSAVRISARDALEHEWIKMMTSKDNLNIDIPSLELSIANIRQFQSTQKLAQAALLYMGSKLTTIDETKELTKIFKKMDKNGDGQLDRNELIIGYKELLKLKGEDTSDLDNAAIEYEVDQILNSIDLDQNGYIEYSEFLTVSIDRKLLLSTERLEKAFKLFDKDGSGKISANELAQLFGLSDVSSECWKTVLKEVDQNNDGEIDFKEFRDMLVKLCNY
L-lactate dehydrogenase (Plasmodium falciparum (isolate CDC / Honduras)), sequence (Q27743 whole entry, looked up): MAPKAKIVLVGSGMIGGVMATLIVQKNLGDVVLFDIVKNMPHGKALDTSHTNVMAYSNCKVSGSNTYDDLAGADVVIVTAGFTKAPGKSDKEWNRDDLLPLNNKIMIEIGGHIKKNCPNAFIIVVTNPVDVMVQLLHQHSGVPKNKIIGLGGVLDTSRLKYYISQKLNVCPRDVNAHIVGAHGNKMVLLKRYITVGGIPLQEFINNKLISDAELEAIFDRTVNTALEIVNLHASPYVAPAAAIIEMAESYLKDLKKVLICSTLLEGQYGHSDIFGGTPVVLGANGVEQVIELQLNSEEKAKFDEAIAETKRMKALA

As for `Fc1ccc2nc(-c3ccc(-c4ccc(CN5CCCCC5)cc4)s3)[nH]c2c1`, the growth inhibition in assay [1] was 100% (active); in assay [4], 92% (active). In addition, the inhibition (usually the change of the read-out against control, counted positive when it falls) in assay [2] is 42%; in assay [3], -2%. For the same compound, the result in assay [5], in assay [6], in assay [7] and in assay [8] was inactive.
In the case of `COc1cccc2cc(C(=O)N[C@@H](CC(C)C)C(=O)NC(/C=N/NC(=O)c3ccccc3)CCc3ccccc3)oc12` (some centres undefined), the growth inhibition in assay [1] is 73% (active); in assay [4] it was 88% (active). Besides, the inhibition in assay [2] was 8%; in assay [3] it was -3%. Also, the outcome in assay [5], in assay [6], in assay [7] and in assay [8] was inactive.
For `CN(C)CCN(Cc1ccccc1-c1ccc(CNCCc2ccccc2)cc1)C(=O)NC1CCCCC1`, the growth inhibition in assay [1] is 89% (active); in assay [4] it was 88% (active). Further, the results for the inhibition in assay [2] and in assay [3] were 98% (active) and -1%, respectively. In addition, the outcome in assay [5], in assay [6], in assay [7] and in assay [8] was inactive.
As to `O[C@@H](c1ccc2ccccc2c1)[C@@H]1CN(CCc2ccccc2)CC[C@@]1(O)c1ccccc1`, the growth inhibition in assay [1] was 96% (active); in assay [4], 99% (active). Also, the inhibition in assay [2] and in assay [3] was 1% in each case. The outcome in assay [5], in assay [6], in assay [7] and in assay [8] was inactive.
Take `CC(=O)Nc1ccc(C(=O)Nc2cccc(-c3cccc(-c4nc5ccccc5[nH]4)c3)c2)cn1`: the figures for the growth inhibition in assay [1] and in assay [4] were 100% (active) and 101% (active), respectively. Besides, the inhibition is 3% in assay [2] and -2% in assay [3]. For the same compound, the outcome in assay [5], in assay [6], in assay [7] and in assay [8] was inactive.
Regarding `Cc1noc(-c2ccc3c(c2)CCN(CCC2CCC(NC(=O)c4cc5ccccc5[nH]4)CC2)CC3)n1` (centres undefined), the growth inhibition in assay [1] is 41%; in assay [4], 99% (active). Further, the inhibition in assay [2] was 21%; in assay [3], -7%. In addition, the result in assay [5], in assay [6], in assay [7] and in assay [8] was inactive.
Turning to `Cc1cc(N)nc2ccc(-c3ccc(CN)cc3)cc12`, the growth inhibition was 93% (active) in assay [1] and 100% (active) in assay [4]. The inhibition was 4% in assay [2] and -3% in assay [3]. For the same compound, the result in assay [5], in assay [6], in assay [7] and in assay [8] was inactive.
Take `CC1(C)N=C(N)N=C(N)N1OCc1cc2ccccc2cc1CON1C(N)=NC(N)=NC1(C)C`: the growth inhibition in assay [1] was 51% (active); in assay [4] it was 92% (active). The inhibition in assay [2] was 0%; in assay [3], -5%. Moreover, the outcome in assay [5], in assay [6], in assay [7] and in assay [8] was inactive.
`N#Cc1cccc(C(O)CN(Cc2ccccc2)Cc2ccccc2)c1` (centres undefined): the growth inhibition is 100% (active) in assay [1] and 101% (active) in assay [4]. Besides, the results for the inhibition in assay [2] and in assay [3] were 12% and 1%, respectively. Also, the result in assay [5], in assay [6], in assay [7] and in assay [8] was inactive.
`CCCCNCc1ccc(-c2nc(CN(CCCn3ccnc3)C(=O)Nc3ccc(CC)cc3)cs2)cc1`: the growth inhibition in assay [1] was 56% (active); in assay [4] it was 101% (active). For the same compound, the inhibition in assay [2] is 21%; in assay [3] it was 6%. The outcome in assay [5], in assay [6], in assay [7] and in assay [8] was inactive.
Take `Cc1cnc(C(=O)Nc2cccc(-c3csc(-c4nc5ccccc5[nH]4)c3)c2)cn1`: the growth inhibition in assay [1] is 80% (active); in assay [4], 98% (active). Further, the inhibition in assay [2] was 31%; in assay [3] it was -1%. Further, the outcome in assay [5], in assay [6], in assay [7] and in assay [8] was inactive.
As to `Cc1cccc2c(CON3C(N)=NC(N)=NC3(C)C)cccc12`, the growth inhibition in assay [1] and in assay [4] was 94% (active) throughout. In addition, the inhibition in assay [2] is 64% (active); in assay [3], -1%. Also, the outcome in assay [5], in assay [6], in assay [7] and in assay [8] was inactive.
With `CCCc1cc(=O)oc2cc(OC)c(C(=O)CC(C)C)c(OC)c12`, the growth inhibition is 67% (active) in assay [1] and 81% (active) in assay [4]. Besides, the inhibition in assay [2] was 3%; in assay [3] it was 2%. The result in assay [5], in assay [6], in assay [7] and in assay [8] was inactive.
In the case of `CC(C)NCC(=O)Nc1cccc(C(=O)Nc2cccc(C(F)(F)F)c2)c1`, the growth inhibition was 89% (active) in assay [1] and 97% (active) in assay [4]. Besides, the figures for the inhibition in assay [2] and in assay [3] were 6% and 4%, respectively. The outcome in assay [5], in assay [6], in assay [7] and in assay [8] was inactive.
Take `Cc1ccc(NC(=O)N2CCN(CCCCCNC(=O)/C=C/c3ccc(Cl)c(Cl)c3)CC2)cc1C`: the growth inhibition is -5% in assay [1] and 94% (active) in assay [4]. In addition, the inhibition in assay [2] is 7%; in assay [3], 0%. In addition, the result in assay [5], in assay [6], in assay [7] and in assay [8] was inactive.
For the compound `Cc1ccc(N2CCN(CCCCNC(=O)c3ccc(NC(=O)c4ccc(Cl)cc4)cc3)CC2)c(C)c1`, the growth inhibition in assay [1] was 20%; in assay [4] it was 95% (active). Further, the inhibition is 30% in assay [2] and 7% in assay [3]. Also, the outcome in assay [5], in assay [6], in assay [7] and in assay [8] was inactive.
Turning to `Nc1cccc(CNCc2cccc(-c3cccc(-c4nc5ccccc5[nH]4)c3)c2)c1`, the growth inhibition in assay [1] was 84% (active); in assay [4] it was 101% (active). Besides, the figures for the inhibition in assay [2] and in assay [3] were 1% and -7%, respectively. Also, the outcome in assay [5], in assay [6], in assay [7] and in assay [8] was inactive.
Turning to `CSCCC(C(=O)O)N1C(=O)c2ccccc2C1=O` (centres undefined), the growth inhibition in assay [1] was -3%; in assay [4], 91% (active). Besides, the inhibition is -4% in assay [2] and -1% in assay [3]. For the same compound, the result in assay [5], in assay [6], in assay [7] and in assay [8] was inactive.
